Test results as given in PubChem BioAssay (NCI).
The panel holds about 79,000 compounds, 15% with a hit somewhere; the sample as a whole holds those more often. Values without a mark were called inactive. Active and inactive are the calls of the source. Cut-off read from the data, not from the text of the source: active = growth inhibition above about 70%; inactive = the rest.

Columns and labels:
[1] = NCI Yeast Anticancer Drug Screen. Data for the rad50 strain (AID 155);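 note: 0% = growth of vehicle-only cultures of the same strain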; conditions: S. cerevisiae rad50 strain growth inhibition, active compounds read high
Outline: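 Yeast carrying a defined DNA repair defect were exposed to test compounds, and growth was compared with vehicle-treated controls to give percent inhibition.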

[2] = NCI Yeast Anticancer Drug Screen. Data for the mec2-1 strain (AID 157); conditions: S. cerevisiae mec2-1 strain, active compounds read high
Outline: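 Vehicle-treated cultures served as reference for growth inhibition of compound-exposed mec2-1 yeast.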

[3] = NCI Yeast Anticancer Drug Screen. Data for the sgs1 mgt1 strain (AID 161);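 note: 0% = growth of cultures given vehicle only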; conditions: S. cerevisiae sgs1 mgt1 strain, active compounds read high
Outline: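 Read-out: growth inhibition vs vehicle controls. Cells: mutant yeast strain deficient in DNA damage repair.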

[4] = NCI Yeast Anticancer Drug Screen. Data for the cln2 rad14 strain (AID 165);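 note: 0% = growth equal to vehicle treated cultures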; conditions: S. cerevisiae cln2 rad14 strain, active compounds read high
Outline: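 Each compound was tested on cln2 rad14 yeast. Inhibition of growth was calculated against vehicle-exposed controls.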

[5] = NCI Yeast Anticancer Drug Screen. Data for the bub3 strain (AID 167); conditions: S. cerevisiae bub3 mutant strain, active compounds read high
Outline: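 Compounds were applied to a genetically altered yeast strain carrying a cell-cycle control defect. Growth inhibition was scored against vehicle-treated controls.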

[6] = NCI Yeast Anticancer Drug Screen. Data for the mlh1 rad18 strain (AID 175); conditions: S. cerevisiae mlh1 rad18 strain growth inhibition, active compounds read high
Outline: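 Vehicle-treated cultures served as the reference for growth inhibition in a yeast strain carrying DNA damage repair alterations exposed to each compound.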

[7] = at 5.0 µM (retest, dose inferred, filed as 0.5)
[8] = at 50.0 µM (retest, dose inferred, filed as 5.0)

SMILES | growth inhibition [1, 7] [%] | growth inhibition [1, 8] | growth inhibition ([1]; at 50.0 µM) | growth inhibition [2, 7] [%] | growth inhibition [2, 8] | growth inhibition ([2]; at 50.0 µM) | growth inhibition [3, 7] [%] | growth inhibition [3, 8] | growth inhibition ([3]; at 50.0 µM) | growth inhibition [4, 7] [%] | growth inhibition [4, 8] | growth inhibition ([4]; at 50.0 µM) | growth inhibition [5, 7] [%] | growth inhibition [5, 8] | growth inhibition ([5]; at 50.0 µM) | growth inhibition [6, 7] [%] | growth inhibition [6, 8] | growth inhibition ([6]; at 50.0 µM)
C/C(=N/NC(=S)N(C)C)c1ccccc1O | 2 | 13% | -28.2% | -34 | 9% | 86.3% (active) | -43 | 16% | 52% | 18 | 3% | 77.9% (active) | -29 | 21% | 36.8% | -17 | 28% | 16.7%
O/N=C(/CCc1ccccc1)c1ccccc1 | 7 | 84% (active) | 97.1% (active) | 2 | 70% (active) | 97% (active) | 5 | 76% (active) | 97.2% (active) | -2 | 56% | 93.2% (active) | -2 | 71% (active) | 95.7% (active) | 2 | 71% (active) | 97.2% (active)
O=C(c1cc2c(C(F)(F)F)onc2c2ccccc12)C(F)(F)F | -8 | 5% | 76.7% (active) | -17 | 9% | 44.9% | -8 | -2% | 50.6% | 0 | 28% | 64.8% | 12 | 42% | 38.9% | 0 | 26% | 36.4%
C/C=C(\C)C(=O)OC1C2C(C)=CC(=O)C(O)C2(C)C2C3(O)OCC24C1OC(=O)C(O)C4C(C)C3O (configuration not stated) | -2 | 54% | 84.2% (active) | 15 | 30% | 72.5% (active) | 9 | 42% | 71.7% (active) | 8 | 67% | 78.5% (active) | -13 | 51% | 75.8% (active) | -33 | 66% | 34.5%
CC(C)C(O)(C(=O)OCN1C(=O)C2C3C=CC(C2C1=O)C1C2C(=O)N(COC(=O)C(O)(C(C)C)C(C)O)C(=O)C2C31)C(C)O (configuration not stated) | 0 | -7% | 28.5% | -2 | 11% | 52% | -7 | 17% | 37.9% | 0 | -2% | 18.1% | 5 | 9% | -2% | -3 | 2% | 30.6%
O=C(/C=C\c1ccc(Cl)c(Cl)c1)c1cccs1 | 13 | -9% | 58.9% | -2 | 4% | 64.4% | 4 | -25% | 92.2% (active) | -6 | -3% | 51.6% | -4 | 11% | 89.7% (active) | -3 | 6% | 85.5% (active)
Cc1cc(NCCCCCCCCNc2cc(C)nc3cc(N(C)C)ccc23)c2ccc(N(C)C)cc2n1 | 18 | 95% (active) | 84.9% (active) | 18 | 97% (active) | 90.5% (active) | 53 | 97% (active) | 26.5% | 24 | 97% (active) | 18.4% | 57 | 97% (active) | 32.1% | 17 | 96% (active) | -17.5%
Cc1cc(C)cc([C@H](C)N=Cc2cc(Br)ccc2O)c1 | 11 | 95% (active) | 96% (active) | -14 | 95% (active) | 95.8% (active) | -1 | 87% (active) | 89.9% (active) | -4 | 96% (active) | 86.3% (active) | -10 | 98% (active) | 95.2% (active) | 2 | 96% (active) | 97.5% (active)
CCOC(=O)c1c(C)n(C)c2c1nnc1ccccc12 | 16 | 85% (active) | 64.7% | 15 | 79% (active) | 51.1% | 19 | 82% (active) | 59% | 12 | 69% | 55.2% | 1 | 73% (active) | 46% | 7 | 83% (active) | 57.1%
